From PubChem BioAssay
In the library only some 1.3% were active in any assay of this set; here they are far more common.
RPL19A TOR yeast: RPL19A-GFP expression modulators in yeast, primary screen, cell-based, S. cerevisiae, multiplex flow cytometry, MLPCN. actives 0.3% (n = 330,000). percent response vs DMSO, % at 10 µM. S. cerevisiae RPL19A-GFP strain, 3 h; hits give low values;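 active = percent response vs DMSO below 50%; inconclusive = fewer than 70 events counted for the yeast strain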;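 note: median channel GFP fluorescence of the barcoded RPL19A-GFP strain; ratio of sample median GFP to plate DMSO average so 100% = DMSO; lower means less RPL19A-GFP as with rapamycin TOR inhibition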
LAP4 TOR yeast: modulators of LAP4-GFP expression in yeast, primary screen, S. cerevisiae, multiplex flow cytometry, MLPCN library; GFP response vs DMSO, % at 10 µM; actives 0.34% (n = 320,000); AID 2023, 2009; 3 h; median GFP as percent of DMSO wells;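 active = GFP response vs DMSO above a set limit, about the screen mean plus 3 SD, cut at about 150% in these data; inconclusive = under 70 cell events counted for the yeast strain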
MEP2 TOR yeast: modulators of MEP2-GFP levels in yeast, primary screen, S. cerevisiae, multiplex flow cytometry, MLPCN library | AID 2016, 2009 | actives 0.51% (n = 330,000) | GFP response vs DMSO, % at 10 µM | S. cerevisiae MEP2-GFP strain, 3 h; 100% = DMSO control level;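 active = GFP response versus DMSO above a set limit, roughly screen mean plus 3 SD, cut at about 180% in these data; inconclusive = fewer than 70 cells counted for a yeast strain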;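 note: median GFP fluorescence of the barcode-gated MEP2-GFP cells per well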
AGP1-GFP MLPCN: modulators of AGP1-GFP expression in yeast TOR pathway, primary screen, cell-based, multiplex flow cytometry, S. cerevisiae, MLPCN library; 3 h; GFP as percent of DMSO wells; GFP response vs DMSO, % at 10 µM; actives 0.02% (n = 320,000); AID 2066, 2009;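 active = GFP response relative to DMSO above a set limit, near screen average plus 3 SD, cut at about 150% in these data; inconclusive = fewer than 70 cells counted for the yeast strain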;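 note: median GFP channel fluorescence of the gated AGP1 strain per well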
Efflux pump inh: inhibitors of Candida efflux pumps in yeast, primary screen, S. cerevisiae, Nile Red, multiplex | actives 0.44% (n = 330,000) | inhibition, % at 10 µM | S. cerevisiae Candida pump triplex | AID 485275, 2010;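 active = plate passing quality check with inhibition over a set limit, or well fluorescence over plate mean plus 4 SD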;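 note: Nile Red retained in pooled yeast measured as flow cytometry median fluorescence; 0% = buffer negative control and 100% = Enniatin B positive control; higher means more Nile Red kept so more efflux inhibition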
CIT2 TOR yeast: modulators of CIT2-GFP expression in yeast, primary screen, S. cerevisiae, GFP fusion, multiplex flow cytometry, MLPCN library; S. cerevisiae CIT2-GFP strain, 3 h; 100 means same as DMSO wells; GFP response vs DMSO, % at 10 µM; actives 0.065% (n = 320,000); AID 2029, 2009;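 active = GFP response relative to DMSO above a set limit, near the screen mean plus 3 SD, cut at about 150% in these data; inconclusive = Fewer than 70 cells measured for a yeast strain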;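 note: ratio of well median GFP fluorescence to mean of DMSO wells on the plate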
Active calls of the source: *; ? = inconclusive; · = no result given; ! = a repeat was not active; [ ] = dose if it differs, or a comment.

SMILES	RPL19A TOR yeast	LAP4 TOR yeast	MEP2 TOR yeast	AGP1-GFP MLPCN	Efflux pump inh	CIT2 TOR yeast
O=C(Nc1nc2c(s1)CN(Cc1ccccc1)CC2)c1cccc(S(=O)(=O)N2CCc3ccccc32)c1	20*[may fluoresce violet]	?	?	?	1	?
CN1C=CC=C/C1=C1\SC(=S)N(N)C1=O	44*[may fluoresce violet]	68	293*[may fluoresce violet]	?	0	?
N#Cc1c(N)c(C(=O)c2ccc(Cl)cc2)n2c1CCC2	·	85	248*[may fluoresce violet]	?	0	?
COc1ccc(CCNC(=O)C2CCC(=O)N(C3CCCCCC3)C2)cc1 (stereo not given)	95	86	95	88	0	95
O=C(NCC(c1ccc(F)cc1)N1CCOCC1)c1cc(F)c(F)c(F)c1F (stereo not given)	105	77	155	78	0	171*
CS(=O)(=O)c1ccc2nc(NC(=O)CN3C(=O)NC4(CCCC4)C3=O)sc2c1	94	96	98	97	0	94
CN(C)Cc1c(O)c(Cl)cc2c3c(c(=O)oc12)CCCC3	54	106	175*[may fluoresce violet]	32	0	?
CC(C)N(C)S(=O)(=O)c1ccc(NC(=O)C2=COCCO2)cc1	97	101	105	99	0	102
Cc1cc(NC(=O)CSc2nnc(CNC(=O)c3ccc(F)cc3)o2)no1	101	91	99	92	-1	94
Cc1cccc(C)c1NC(=O)N1CCCCCCC1	87	95	95	88	0	99
COCc1nnc(NC(=O)C2CCN(C(=O)c3ccco3)CC2)s1	57	113	968*[may fluoresce violet]	19	0	?
CC(C)n1nc(C(=O)Nc2cccc(S(=O)(=O)NCc3ccco3)c2)c2ccccc2c1=O	103	103	107	105	0	93
CSc1cccc(NC(=S)Nc2ccc(F)cc2)c1	56	·	576*[may fluoresce violet]	·	0	·
CCNS(=O)(=O)c1ccc(CCC(=O)N2CCC(C)CC2)cc1	97	87	102	92	0	99
Cc1ccc(C(=O)Nn2cnnc2)cc1S(=O)(=O)N1CCOCC1	105	105	106	109	0	107
CCC(C)C(NC(=O)C1CCC(C)CC1)C(=O)NCc1ccco1 (stereo not given)	108	98	111	103	0	98
Cc1nc(N)sc1-c1csc(Nc2ccc(Cl)cn2)n1	91	164*	95	96	0	93
COc1ccc(S(=O)(=O)Nc2cccc3c2O[C@H](CN(C)CC2CCCCC2)[C@@H](C)CN([C@H](C)CO)C3=O)cc1	94	94	93	92	0	85
COC(=O)Nc1ccc2c(c1)N(C(=O)CCN1CCN3CCCC3C1)c1ccccc1CC2 (stereo not given)	80	157*!	229*!	131	0	100
COc1ccc2c(Cl)c(C(=O)N/N=C/c3cccnc3)sc2c1	95	111	99	85	0	100
O=C(COc1ccccc1)N(Cc1cccc(F)c1)C1CCS(=O)(=O)C1 (stereo not given)	44*[may fluoresce violet]	86	139	16	0	?
COc1cc(/C=C(\NC(=O)c2ccccc2)C(=O)Nc2nccs2)ccc1OC(C)=O	107	82	105	100	0	110
CCOC(=O)N1CCN(C(=O)CN2C(=O)NC(C)(c3ccc4ccccc4c3)C2=O)CC1 (stereo not given)	100	99	98	102	0	98
CCCCC(=O)NNC(=S)NC(=O)c1ccc([N+](=O)[O-])cc1	96	119	95	94	0	96
COc1ccc2nc(/C=N/NC(=O)CCNC(=O)OC(C)(C)C)ccc2c1	104	106	105	108	0	101
SMILES	RPL19A TOR yeast	LAP4 TOR yeast	MEP2 TOR yeast	AGP1-GFP MLPCN	Efflux pump inh	CIT2 TOR yeast
COc1cc(/C=C(\C#N)C(=O)NCCc2ccccc2)cc(OC)c1O	98	98	104	97	0	100
COc1ccc(C2C3=C(CCCC3=O)N(CC(=O)O)C3=C2C(=O)CCC3)cc1Cl	46*	126	502*	148	0	130
CCOC(=O)N/N=C/c1cc(C)n(-c2cccc3ccccc23)c1C	103	103	144	99	0	102
CCc1ccc2nc(N(CCCN(C)C)C(=O)c3ccc(S(=O)(=O)N4CCCc5ccccc54)cc3)sc2c1	106	96	104	104	0	106
CN1CCN(C(c2ccc(Cl)cc2)c2cc(Cl)c3cccnc3c2O)CC1 (stereo not given)	65	164*	140	38	0	80
Cc1onc(-c2c(F)cccc2Cl)c1C(=O)NC(C)c1ccccc1 (stereo not given)	97	92	195*[may fluoresce violet]	26	0	?
Brc1ccc2c(c1)OCCOCCOc1cc(Br)ccc1OCCOCCOCCO2	77	219*	111	105	0	90
CCOC(=O)C1CCCN(C(=O)c2ccc(CS(=O)(=O)c3ccc(C)cc3)o2)C1 (stereo not given)	101	101	103	105	0	105
O=C1C2=C(NC(=S)NC2c2ccc(Cl)cc2)NC(c2ccc(Cl)cc2)N1c1ccc(Cl)cc1 (stereo not given)	56	?	391*[may fluoresce violet]	?	0	?
Cc1nc(C)n(CC(C)C(=O)N2CCN(S(=O)(=O)c3ccccc3)CC2)n1 (stereo not given)	40*[may fluoresce violet]	?	?	?	0	?
COc1ccc(CN(C(=O)c2snc(C(N)=O)c2N)C(C(=O)NC2CCCC2)c2cc(OC)ccc2OC)cc1 (stereo not given)	41*[may fluoresce violet]	74	302*[may fluoresce violet]	?	1	?
COc1ccc(/C=N/NC(=O)Cn2cnc3ccccc3c2=O)cc1	49*[may fluoresce violet]	79	245*[may fluoresce violet]	22	0	?
CCCN1CCN(C(=O)CCNC(=O)Cn2cnc3ccccc3c2=O)CC1	94	99	90	97	0	97
Cc1cc(C)nc(/N=C(/NC(=O)c2ccccc2)Nc2ccccc2)n1	33*[may fluoresce violet]	101	444*[may fluoresce violet]	·	0	?
O=C(c1ccc(S(=O)(=O)Nc2ccccc2)cc1)N1CCOCC1	100	96	102	98	0	95
O=C(NCc1ccc(Cl)cc1)c1noc2c1CCCCC2	92	104	94	87	0	79
